Measured values: PubChem BioAssay AID1688 (National Center for Advancing Translational Sciences (NCATS), 2009)
Screen size: about 220,000 compounds; about 2,400 (1.1%) were called active. About 7% were inconclusive and are not listed. Calls come from the whole dose curve; as a rule, active = well fitted inhibition curve with a large enough effect; inconclusive = small, poorly fitted or top-dose-only effect, or effect the other way; inactive = no such curve, though single readings can be large or run the other way. The entries come from a sample that favours actives as a whole.

Assay: qHTS Multiplex Assay to Identify Dual Action Probes in a Cell Model of Huntington: Aggregate Formation (GFP); note: nearly all actives have a fitted effect of over 60% in size
Conditions: PC12 HttQ103-GFP aggregates, Acumen cytometry, 40 h; series mostly up to 9.22 µM; activity change, negative = inhibition: at the top concentration
From the text: NIH Chemical Genomics Center [NCGC]
NIH Molecular Libraries Probe Production centers Network [MLPCN]
Assay Submitter (PI): Wei Zheng
Huntington's disease is a neurodegenerative disorder caused by a trinucleotide repeat expansion in Exon 1 of the Huntingtin gene. The CAG trinucleotide encodes glutamine and polyglutamine expansions cause cell death in selective areas of the brain. Huntington polyglutamine repeats have the tendency to form aggregates which are observable in later stages of the disease. The exact nature of the aggregates, whether toxic, protective, or insignificant, is unclear.
A stable PC12 cell line containing a gene fusion of Exon 1 of the Huntingtin gene linked to GFP under the control of the inducible ecdysone promoter were used as the cell-based model of Huntington Disease for high throughput screening. Exon 1 of the Huntingtin gene contained an expansion of 103 polyglutamines (Q103) which, when expressed, caused cell death and distinct, bright GFP aggregates. The amount of cell death and the size and intensity of GFP aggregates increased over time and induction level. The cell death were quantified with a measurement of ATP content in the cells. A maximal 40-50% of cell death was observed when the Huntington gene was induced in this cell line.
We optimized this assay in a homogeneous 1536 well format. A quantitative high throughput screen (qHTS) was conducted on the PC12 cells which were induced to express the toxic fusion construct. Small molecules which reduced aggregate formation were identified bu using a laser scanning cytometer calibrated to detect the aggregates in cell lysates.
PC12 cells stably containing a construct with an ecdysone inducible promoter expressing GFP fused to the exon 1 of HTTQ103 (Huntington protein which containing a 103 ployglutamine expansion) were used.
NCGC Assay Protocol Summary:
Sequence, Parameter, Description
1, Reagent, 5 uL 1500 cells/well 1536 TC treated White clear bottom plate
2, Compound, 23 nL Tebufenozide inducer (100 nM final) to all columns
3, Compound, 23 nL 40 uM to 0.5 nM Libraries
5, Reagent, 5 ul ATPLite cell death assay reagent
6, Detector, Aggregate quantitation by Acumen Explorer
Media consisted of phenol red free DMEM + 5% equine serum (Hyclone # SH30072.03 ), 5% supplemented Bovine Calf Serum (Hyclone # SH30074.03 ), 1x pen/strep, no G418
Acumen Explorer was used to quantitate GFP aggregates using the following criteria: […] laser excitation, 500-530 nm emission, the PMT was set at a voltage of 450 volts, and objects ranging in size of […] in size having a signal of 6 STDEV above background were collected.
Control columns: 1 = DMSO, 2= 2 uM teb dilns (1:1), 4 = 100 nM Teb inducer. Sample columns received 100 nM Teb.
% is set by controls: 0 for no effect and ±100 for the full control effect.

Activity change, negative = inhibition, inactive:
c1ccc2sc(NN=C3CCCC3)nc2c1 -14.7% [at 46.1 µM], Cc1onc(-c2ccccc2)c1C(=O)N1CCOCC1 -8.31% [at 46.1 µM], COc1cc(C(F)(F)F)c(C(=O)N(C)c2ccc(Cl)cc2)cn1 -6.9%, Nc1ccc(C(=O)OCC(=O)NC2CCS(=O)(=O)C2)cc1[N+](=O)[O-] (stereo unspecified) 1.88%, Cc1ccc(CSc2nnc(-c3cnccn3)n2C)cc1 -6.59%, NC(=O)c1ccc(NC(=O)COC(=O)c2ccc([N+](=O)[O-])cc2)cc1 13.2%, Cc1ncn2cc(-c3ccc(Cl)cc3Cl)[nH]c(=O)c12 -41.8%, COc1ccc(/C=C/c2nnc(NC(=O)C(C)C)s2)cc1 3.19%, C/C(=N\OCC(=O)O)c1ccc(Cl)cc1 1.57%, C/C=N/N(c1ccccc1)c1ccccc1 13.7%, O=C(C[n+]1cc(-c2ccc(Cl)c(Cl)c2)n2c1CCC2)c1cccs1 0.87%, O=C(c1ccccc1-c1ccccc1)N1CCOCC1 1.58% [at 46.1 µM], Cc1[nH]c2ccccc2c1C(=O)COC(=O)C(C)C 3.18% [at 46.1 µM], COC(=O)c1ccc(CSc2ccccc2C)o1 -0.648% [at 46.1 µM], O=C(CC(c1ccccc1)c1cc(Cl)ccc1O)NCCN1CCOCC1 (stereo unspecified) -16.4%, CC(O)COc1ccccc1 (stereo unspecified) -7.24% [at 46.1 µM], CC(=O)COc1ccc2c(-c3ccccc3)cc(=O)oc2c1 2.72% [at 46.1 µM], CCC(=O)Nc1cccc(C2=NOC3(C2)C[C@@H](C(N)=O)N(C(=O)c2cc([N+](=O)[O-])cc([N+](=O)[O-])c2C)C3)c1 (stereo partly specified) 13.8%, CCOC(=O)N1CCN(C(=O)C2CCN(Cc3ccc(OC)cc3OC)CC2)CC1 4.49% [at 46.1 µM], C/C(Cc1ccccc1)=N\NC(=O)CNC(=O)c1ccc2c(c1)OCCO2 2.88%, O=C(NNS(=O)(=O)c1ccccc1)c1cnn(-c2ccc(Cl)cc2)c1C(F)(F)F 3.68%, Oc1ccc(Br)cc1C=Nc1ccc2[nH]ncc2c1 -6.74% [at 46.1 µM], N#Cc1c(C(F)(F)F)cc(-c2cccs2)nc1N1CCCCC1 -10.4%, C=C(C)CNC(=S)Nc1ccc(S(=O)(=O)Nc2cnc3ccccc3n2)cc1 0%, O=C(CNC(=O)c1ccc(-c2ccccc2)cc1)OCc1ccc(Cl)cc1 17.4% [at 46.1 µM], CC(=O)c1sc(NC(=O)c2ccc(C)cc2)nc1C 8.67% [at 46.1 µM], CCOC(=O)c1c(C)nn(-c2ncccc2NC(=O)CCC(=O)O)c1C 16.3%, O=C(NC(=O)c1ccccc1N1CCCCC1)Nc1ccc(Br)cc1 18.1%, COc1ccc(Cl)cc1CSc1ncn[nH]1 -11.8%, COc1ccc(OCC(=O)Nc2cc(C)c(Cl)cc2OC)c([N+](=O)[O-])c1 7.75% [at 46.1 µM], FCOC(C(F)(F)F)C(F)(F)F 6.73% [at 46.1 µM], CCOC(=O)C1C(c2ccc(OC)c(OC)c2)c2c([nH][nH]c2=O)CC1(C)O (stereo unspecified) -8.41%, CCOC(=O)N/N=C1\CC(C)S(=O)(=O)c2ccc(Cl)cc21 (stereo unspecified) 2.2%, Cc1ccc(S(=O)(=O)NCc2csc(C)n2)c(C)c1 14.9% [at 46.1 µM], COC(=O)[C@@H]1CC2=CC(=O)CC[C@]2(C)[C@@]23O[C@@H]2C[C@@]2(C)[C@@H](CC[C@@]24CCC(=O)O4)[C@H]13 7.77% [at 46.1 µM], O=C(NCC1CCCO1)c1ccccc1-c1nc(-c2ccccc2Cl)no1 (stereo unspecified) 0.943%, COC(=O)C1=C(C)Nc2ncnn2C1c1cccnc1 (stereo unspecified) -8.05% [at 46.1 µM], O=C(O)c1ccc(/C=N/Nc2nc(N3CCCCC3)nc(N3CCCCC3)n2)cc1 -22.3%, O=C(Nc1cccc(Cl)c1)Nc1nnc(-c2ccccc2)o1 7.19% [at 46.1 µM], O=C(Cc1c(F)cccc1Cl)Nc1ccc(-n2cnnn2)cc1 -5.01% [at 46.1 µM], COc1ccc(-c2cc(C(F)(F)F)nc(SCC(=O)Nc3ccc4c(c3)OCO4)n2)cc1OC -7.98% [at 46.1 µM], CC(=O)Nc1ccc(/C=C/C(=O)c2ccccc2)cc1 -17.7%, O=C(Nc1ccc(N2CCOCC2)nc1)c1c(F)cccc1F 10.4%, Brc1ccc(C2=CC(c3ccco3)n3ncnc3N2)cc1 (stereo unspecified) -24.3% [at 46.1 µM]

Potency, active:
OCCCNc1nccc(-c2cc(Nc3cccc(Cl)c3)ncn2)n1 0.794 µM, O=C(Cc1c(F)cccc1Cl)Nc1ncc([N+](=O)[O-])s1 10 µM, Cc1ccc(NC(=O)C(C)c2cccc(C(=O)c3ccccc3)c2)cc1 (stereo unspecified) 25.1 µM, COc1ccc(Cc2nnc(N/N=C/c3ccccc3O)[nH]c2=O)cc1OC 1.26 µM, Cc1ccccc1NCC(=O)N/N=C\c1ccc([N+](=O)[O-])s1 11.2 µM, CC(Oc1ccc2ccccc2c1)C(=O)NNC(=S)NC(=O)c1ccco1 (stereo unspecified) 11.2 µM, CCOC(=O)CSc1nnc(NC(=O)c2cccc(S(=O)(=O)N3CCCC3)c2)s1 1 µM, COc1ccc(NS(=O)(=O)c2ccc(NC(=S)NC(=O)CC(C)C)cc2)cc1 22.4 µM, Brc1ccc2ncnc(NCc3cccnc3)c2c1 1.78 µM, N#Cc1c(NC(=O)c2ccc(N3CCOCC3)c([N+](=O)[O-])c2)sc2c1CCCC2 5.62 µM, Cc1c(Cl)c([N+](=O)[O-])nn1Cc1ccc(C(=O)N/N=C\c2cc(Cl)ccc2O)o1 1.58 µM, CCc1ccc(-c2nn(-c3ccccc3)cc2CSC(=N)N)cc1 17.8 µM
